Measurements from PubChem BioAssay AID651692 (Broad Institute, 2012).
Potency and affinity values are given separately. Values without a mark were called inactive.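 The calls were made as follows: active = fitted half-maximal concentration for loss of cell signal no higher than twice the top valid tested concentration; inconclusive = flat curve at 30 to 70% inhibition, or poor fit; inactive = flat within 30%, signal rise, or potency above limit.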

assay: MDA-MB-231 cell growth inhibition, dose response, cytotoxicity control for RAD54 inhibitor project, CellTiter-Glo luminescence, cherry-pick (AID 651692); conditions: MDA-MB-231 viability, 24 h; series mostly up to 26 µM; activity change, negative = growth inhibition: at the top concentration;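 also: 0% = median of sample compound wells and -100% = staurosporine control wells; more negative values mean stronger loss of viable cell signal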

Row | SMILES | activity change, negative = growth inhibition [%]
1 | Cc1c(O)c(CN(C)C)cc2c1oc(=O)c1ccccc12 | 7.59
2 | COc1ccc2nc3cc(Cl)ccc3c(Nc3cc(CN4CCCC4)c(O)c(CN4CCCC4)c3)c2n1 | 11.3
3 | COc1cccc(-c2cc3nc(NCCCN(C)C)n(C)c(=O)c3s2)c1 | -0.818
4 | CN(C)CCN(C(=O)c1ccco1)c1nc2cc3c(cc2s1)OCCO3 | -3.18
5 | CN1CCCC1CCNc1ccc2c(=O)c3ccccc3oc2c1 (stereo not given) | 6.49
6 | COc1ccc(OC)c(Nc2nc(NCCO)c3ccccc3n2)c1 | 6.73
7 | CC(=O)Nc1cc(-c2ccc(N3CCN(C)CC3)cc2)cn2c(-c3cccc(C(C)=O)c3)cnc12 | -11
8 | Oc1ccc(Nc2ccnc3cc(Cl)ccc23)cc1 | -1.5
9 | Cc1cc(NCCCN(C)C)n2c(nc3ccccc32)c1C#N | 6.97
10 | COc1ccc(Cc2c(-c3ccc(OC)c(OC)c3)nc3c(C)cc(Br)cn23)c(C)c1 | 16.1
11 | COc1ccc2c(c1)c1ncn(CCN3CCCC3)c(=O)c1n2C | 2.26
12 | Cc1cccn2c(=O)c3cc(C(=O)NCCN4CCOCC4)c(=N)n(CCCN4CCOCC4)c3nc12 | 10.8
13 | Nc1c(C(=O)NCCN2CCOCC2)c2nc3ccccc3nc2n1-c1ccccc1 | 7.11
14 | CN1CCN(c2nc(-c3cccnc3)nc3ccccc23)CC1 | 4.66
15 | COc1ccc(OC)c2c(C)cc(NCCN3CCOCC3)nc12 | -1.22
16 | CCOCCCn1c(=N)c(C(=O)NCCN2CCOCC2)cc2c(=O)n3cccc(C)c3nc21 | 1.54
17 | CCN(CC)CCCNC(=O)c1cc2c(=O)n(C)c3ccccc3c2n1C | -6.68
18 | CN(C)CCNC(=O)c1cc2c(=O)n(C)c3ccccc3c2n1C | 6.67
19 | COc1ccc(-c2cnc3c(NC(C)=O)cc(-c4cccc(C(=O)NCCN(C)C)c4)cn23)cc1OC | -9.16
20 | CN(C)CCCNc1nc2cc(-c3cccc(Cl)c3)sc2c(=O)n1C | -3.45

Row | SMILES | activity change, negative = growth inhibition [%]
21 | NC(=O)CN1CCN(CCN2C(=O)c3cccc4cccc(c34)C2=O)CC1 | 0.913
22 | Cc1ccc2oc(=O)c3cc(C(=O)NCCCN4CCN(C)CC4)sc3c2c1 | 6.21
23 | CCOC(=O)c1cnc2c(Cl)cccc2c1NCCCN1CCOCC1 | 8.64
24 | COc1cc2nc(Nc3ccc(F)cc3)nc(N)c2cc1OC | 14.2
25 | CC1CCN(CCCNC(=O)c2cc3c(Cl)nc4ccccc4c3s2)CC1 | -10.9
26 | CCN(CC)CCNC(=O)c1cc2c(=O)n(C)c3ccccc3c2s1 | -8.38
27 | Cc1cccc(Cn2c(Sc3nc(C)cs3)nc3c2c(=O)[nH]c(=O)n3C)c1 | 14.1
28 | CN(C)CCCNc1ncnc2sc(-c3ccccc3)cc12 | -11.5
29 | COc1ccc(CCn2c(=N)c(C(=O)NCCN3CCOCC3)cc3c(=O)n4cccc(C)c4nc32)cc1OC | -11.8
30 | CCN(CC)S(=O)(=O)c1ccc(Cl)c(C(=O)Nc2nnc(C)s2)c1 | 3.35
31 | Cc1ccc2[nH]c(=O)c3cc(C(=O)NCCN4CCN(C)CC4)sc3c2c1 | -2.44
32 | CN(C)CCCN(C(=O)c1ccc([N+](=O)[O-])o1)c1nc2cc3c(cc2s1)OCO3 | 10.8
33 | CCN(CC)CCn1c2ccccc2c2nc3ccccc3nc21 | 1.86
34 | CCN(CC)CCN1CCN(c2cncc(-c3cccc(N)c3)n2)CC1 | 3.21
35 | O=C(Nc1ccc2c(c1)OCO2)c1cc(-c2ccncc2)nc2ccccc12 | -13.1
36 | CCN(CC)CCn1c2ccccc2c2nc3ccc([N+](=O)[O-])cc3cc21 | -13.4
37 | Cn1c(NCCN2CCCC2)nc2cc(-c3ccsc3)sc2c1=O | 4.38
38 | Nc1ccc(-c2nc3c(ccc4ccccc43)[nH]2)cc1 | 11.9
39 | CCN(CC)CCNc1nc2cc(OC)c(OC)cc2c2nc(-c3ccccc3)nn12 | -20.1
40 | COc1cccc2sc3cc(NCCCN4CCOCC4)ccc3c(=O)c12 | 6.52
